PubChem BioAssay (Tox21)
Where “and” joins values, the source holds several entries; their conditions need not be identical. Equal entries are not always repeated. Records with an inconclusive call do not appear. Where a structure was tested more than once in an assay, its records may differ in their call. Calls of active or inactive are those of the source. Unless noted, calls follow the shape of the dose curve; as a rule, active = well fitted curve in the direction sought with a large enough effect in the repeat runs; inconclusive = weak or mixed curves; inactive = no such curve, though single readings can be large; an effect the other way counts as inactive or inconclusive.

What was measured:
[1] = qHTS assay for small molecule agonists of the p53 signaling pathway (AID 651631; calls by dose curve; also: nearly all actives have a fitted effect of over 15% in size; also: potency is read from the fitted curve at half-maximal effect)
Method in brief: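 HCT-116 cells carrying a beta-lactamase reporter under p53 response elements were dosed with compound for 16 h at 37 °C. LiveBLAzer B/G FRET substrate was then added for 2 h at room temperature, and fluorescence intensity was read to detect pathway agonism.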

[2] = qHTS assay for small molecules that induce genotoxicity in human embryonic kidney cells expressing luciferase-tagged ATAD5 (AID 651632); also: nearly all actives have a fitted effect of over 15% in size; also: potency is read from the fitted curve at half-maximal effect
Method in brief: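 Reporter cells (HEK293T) express luciferase-tagged ATAD5, a protein that accumulates after DNA damage. Treat 16 hr at 37C/5% CO2, add Amplite, wait 30 min at RT, and read luminescence.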

[3] = qHTS assay for small molecule agonists of the p53 signaling pathway - cell viability (AID 651633; calls by dose curve; also: nearly all actives have a fitted effect of over 30% in size; also: potency is read from the fitted curve at half-maximal effect)
Method in brief: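 p53RE-bla cells, seeded at 4,000 per well and rested 5 h at 37 C/5% CO2, received compounds in DMSO for 16 h at 37 C. CellTiter-Glo was then added, and luminescence was read after 30 min at room temperature to gauge cytotoxicity.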

[4] = qHTS assay for small molecules that induce genotoxicity in human embryonic kidney cells expressing luciferase-tagged ATAD5 - cell viability (AID 651634; calls by dose curve; also: nearly all actives have a fitted effect of over 25% in size; also: potency is read from the fitted curve at half-maximal effect)
Method in brief: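 Seeding of 2,000 HEK293T ATAD5-luciferase cells per well preceded pin-tool compound transfer. Plates sat 15.5 hr at 37C under 5% CO2, then fluorescence was read after 30 min with CellTiter-Fluor.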

[5] = qHTS assay for small molecule disruptors of the mitochondrial membrane potential - cell viability (AID 720634; calls by dose curve; also: nearly all actives have a fitted effect of over 20% in size; also: potency is read from the fitted curve at half-maximal effect)
Method in brief: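 Measuring cytotoxicity alongside mitochondrial potential, the screen quantified ATP by luminescence in HepG2 cells after 1 hr compound incubation and a 30 min room-temperature CellTiter-Glo step.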

[6] = qHTS assay for small molecule disruptors of the mitochondrial membrane potential (AID 720635); also: potency is read from the fitted curve at half-maximal effect
Method in brief: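 HepG2 cells (2,000/well) attached overnight at 37C, then took compound for 1 hr at 37C, 5% CO2. Mito-MPS dye was added for 30 min; fluorescence was read at 490/535 nm (monomers) and 540/590 nm (aggregates).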

[7] = qHTS assay to test for compound auto fluorescence at 590 nm (red) in HepG2 cells (AID 720674)
Method in brief: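 Rose Bengal sodium served as the red fluorophore standard. HepG2 monolayers (overnight attachment, MEM with 10% FBS) were exposed to test compounds for 1 hr at 37 C and read at Ex 540/Em 590 nm.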

[8] = qHTS assay to test for compound auto fluorescence at 535 nm (green) in HepG2 cells (AID 720675)
[9] = qHTS assay to test for compound auto fluorescence at 460 nm (blue) in HEK293 cells (AID 720678)
Method in brief: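 Intrinsic compound fluorescence is recorded in live HEK293 cultures after overnight incubation at 37C, 5% CO2, using excitation 405 nm and emission 460 nm. Values are referenced to triamterene.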

[10] = qHTS assay to test for compound auto fluorescence at 590 nm (red) in HEK293 cells (AID 720679)
Method in brief: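 Red autofluorescence, HEK293 cells: 2,000 cells/well; attach 4-5 hr 37C; add 23 nL cpd or DMSO; incubate o/n 37C 5% CO2; read Ex540/Em590; Rose Bengal sodium reference.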

[11] = qHTS assay to test for compound auto fluorescence at 535 nm (green) in HEK293 cells (AID 720680)
[12] = qHTS assay to test for compound auto fluorescence at 460 nm (blue) in HEK293 cell free culture (AID 720681)
Method in brief: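 Test compounds were pinned into cell-free culture medium (DMEM with 10% FBS) and fluorescence was read directly at Ex/Em 405/460 nm. Signals were expressed as fluorescence equivalents of triamterene, with DMSO vehicle as control.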

[13] = qHTS assay to test for compound auto fluorescence at 535 nm (green) in HEK293 cell free culture (AID 720682)
Method in brief: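 Green-label autofluorescence (485 nm excitation, 535 nm emission) measured on compound added to cell-free culture medium (DMEM, 10% FBS). Output is expressed relative to fluorescein.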

[14] = qHTS assay to test for compound auto fluorescence at 590 nm (red) in HEK293 cell free culture (AID 720683)
Method in brief: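 Tox21 10K library compounds were pinned into cell-free DMEM with 10% FBS and fluorescence was read at excitation 540 nm. Activity is expressed as Rose Bengal sodium equivalency.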

[15] = qHTS assay to test for compound auto fluorescence at 590 nm (red) in HepG2 cell free culture (AID 720684)
Method in brief: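 Red fluorescence (540 nm excitation, 590 nm emission) was measured after compound transfer into cell-free MEM supplemented with 10% FBS. Values are equivalencies against Rose Bengal sodium.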

[16] = qHTS assay to test for compound auto fluorescence at 460 nm (blue) in HepG2 cell free culture (AID 720685)
Method in brief: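 Compound (23 nL) or DMSO pinned into cell-free MEM with 10% FBS; blue fluorescence read at 405/460 nm excitation/emission, expressed as auto-fluorescence equivalency to triamterene.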

[17] = qHTS assay to test for compound auto fluorescence at 535 nm (green) in HepG2 cell free culture (AID 720686)
[18] = target: Glucocorticoid receptor (Homo sapiens) (UniProt P04150); test: qHTS assay to identify small molecule agonists of the glucocorticoid receptor (GR) signaling pathway (AID 720691; active = well fitted activation curve with a large enough effect in the signal ratio in the repeat runs, not every such curve was filed as active; the % refers to the signal ratio)
Glucocorticoid receptor (Homo sapiens), sequence (P04150 whole entry, looked up): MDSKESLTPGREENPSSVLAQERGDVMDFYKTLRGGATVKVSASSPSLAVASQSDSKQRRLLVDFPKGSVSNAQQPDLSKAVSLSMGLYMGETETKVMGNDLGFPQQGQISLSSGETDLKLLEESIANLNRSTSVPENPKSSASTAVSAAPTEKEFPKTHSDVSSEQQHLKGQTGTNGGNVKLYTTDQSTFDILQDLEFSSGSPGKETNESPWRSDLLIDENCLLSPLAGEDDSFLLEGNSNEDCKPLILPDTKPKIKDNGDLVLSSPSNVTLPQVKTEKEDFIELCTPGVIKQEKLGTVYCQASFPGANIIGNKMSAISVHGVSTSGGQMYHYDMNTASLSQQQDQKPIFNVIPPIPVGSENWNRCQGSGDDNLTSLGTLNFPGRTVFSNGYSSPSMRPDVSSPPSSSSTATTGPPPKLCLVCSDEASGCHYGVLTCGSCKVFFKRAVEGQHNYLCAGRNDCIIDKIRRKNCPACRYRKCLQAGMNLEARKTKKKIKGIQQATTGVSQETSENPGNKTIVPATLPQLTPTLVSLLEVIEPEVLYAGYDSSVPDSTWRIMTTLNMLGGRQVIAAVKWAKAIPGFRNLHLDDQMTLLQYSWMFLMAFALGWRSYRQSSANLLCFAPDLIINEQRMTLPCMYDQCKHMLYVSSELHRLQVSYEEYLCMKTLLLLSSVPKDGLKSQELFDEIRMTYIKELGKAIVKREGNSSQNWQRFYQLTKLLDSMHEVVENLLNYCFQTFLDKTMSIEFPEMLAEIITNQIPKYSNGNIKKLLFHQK
Method in brief: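 Reporter read-out: fluorescence intensity following 2 h room-temperature LiveBLAzer B/G FRET substrate loading. Prior step: GR-bla HeLa cells held 4 h, then treated 18 h at 37 C.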

[19] = target: Glucocorticoid receptor (Homo sapiens) (UniProt P04150); test: qHTS assay to identify small molecule antagonists of the glucocorticoid receptor (GR) signaling pathway (AID 720692; active = well fitted inhibition curve with a large enough effect in the signal ratio in the repeat runs, not every such curve was filed as active; the % refers to the signal ratio)
Method in brief: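 Dexamethasone (5 nM final) stimulated a stably integrated GRE-beta-lactamase reporter in HeLa cells during 18 h co-incubation with compounds; signal was quantified as fluorescence intensity of B/G FRET substrate after 2 h.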

[20] = qHTS assay to test for compound auto fluorescence at 460 nm (blue) in HepG2 cells (AID 720687)
Method in brief: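 Cells (2,000/well in MEM with 10% FBS) attached overnight at 37 C, then were exposed to compound or DMSO for 1 hr at 37 C, 5% CO2. Fluorescence read at Ex/Em 405/460 nm, expressed as triamterene-equivalent signal.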

Measured: Potency

C=C(C)C(=O)OCC1CO1 (stereo unspecified)
inactive: [1] | [2] | [3] | [4] | [5] | [6] | [7] | [8] | [9] | [10] | [11] | [12] | [13] | [14] | [15] | [16] | [17] | [18] | [19]

CCN(CC)C(=O)SCc1ccc(Cl)cc1
active: [6] 19.9 µM and 12.2 µM
inactive: [1] | [2] | [3] | [4] | [5] | [7] | [8] | [9] | [10] | [11] | [12] | [13] | [14] | [15] | [16] | [17] | [20] | [18] | [19]

CCCCNC(=O)n1c(NC(=O)OC)nc2ccccc21
active: [1] 13.6 µM and 15.4 µM
inactive: [2] | [3] | [4] | [5] | [6] | [7] | [9] | [10] | [11] | [12] | [13] | [14] | [15] | [16] | [17] | [20] | [18] | [19]

O=c1oc2ccccc2c(O)c1C(CC(O)c1ccc(-c2ccc(Br)cc2)cc1)c1ccccc1 (stereo unspecified)
active: [1] 21.1 µM and 46 µM | [3] 9.44 µM and 51.6 µM | [5] 6.68 µM | [6] 6.68 µM and 23 µM
inactive: [2] | [4] | [8] | [9] | [10] | [11] | [12] | [13] | [14] | [15] | [16] | [17] | [20]

CCOP(=S)(OCC)O/N=C(\C#N)c1ccccc1
inactive and 54.5 µM (active): [5]
inactive: [1] | [2] | [3] | [4] | [6] | [8] | [9] | [10] | [11] | [12] | [13] | [14] | [15] | [16] | [17] | [18] | [19]

Nc1ccc(Cl)cc1N
inactive: [3] | [4] | [5] | [7] | [8] | [9] | [10] | [11] | [12] | [13] | [14] | [15] | [16] | [17] | [18] | [19]
active: [1] 19.3 µM | [2] 56.7 µM and 5.45 µM | [6] 4.5 µM and 770 nM

O=[N+]([O-])c1ccc(O)c([N+](=O)[O-])c1
inactive: [1] | [2] | [3] | [7] | [8] | [9] | [10] | [11] | [12] | [13] | [14] | [15] | [16] | [17] | [20]
active: [4] 27.4 µM and 27.3 µM | [5] 10.9 µM | [6] 689 nM and 545 nM

CN(C)C(=O)Nc1ccc(Cl)cc1
inactive: [1] | [2] | [3] | [4] | [5] | [6] | [7] | [9] | [10] | [11] | [12] | [13] | [14] | [15] | [16] | [17] | [20] | [18] | [19]

CCCCCCCCOC(=O)c1ccccc1C(=O)OCCCCCCCC
inactive: [1] | [2] | [3] | [4] | [5] | [6] | [9] | [10] | [11] | [12] | [13] | [14] | [15] | [16] | [17] | [20]

CC(C)(OOC(C)(C)c1ccccc1)c1ccccc1
active: [6] 60.3 µM
inactive: [1] | [2] | [3] | [4] | [5] | [8] | [9] | [10] | [11] | [12] | [13] | [14] | [15] | [16] | [17] | [20] | [18] | [19]

O=C1C=CC(=O)C=C1
inactive: [1] | [2] | [3] | [4] | [5] | [6] | [7] | [8] | [9] | [10] | [11] | [12] | [13] | [14] | [15] | [16] | [17]

C[C@]12CCC(=O)C(O)=C1CC[C@@H]1[C@@H]2CC[C@]2(C)C(=O)CC[C@@H]12
inactive: [1] | [2] | [3] | [4] | [5] | [6] | [7] | [8] | [9] | [10] | [11] | [12] | [13] | [14] | [15] | [16] | [17] | [20] | [18] | [19]

CCCCOCCOP(=O)(OCCOCCCC)OCCOCCCC
inactive: [1] | [2] | [4] | [7] | [9] | [10] | [11] | [12] | [13] | [14] | [15] | [16] | [17] | [18] | [19]
27.3 µM (active) and inactive: [6]
54.5 µM (active) and inactive: [3] | [5]

Nc1cccnc1
inactive: [1] | [2] | [3] | [4] | [5] | [6] | [7] | [9] | [10] | [11] | [12] | [13] | [14] | [15] | [16] | [17] | [20]
